Assay outcomes: PubChem BioAssay, several laboratories
PKA-R2B act = activators of PKA-R2B holoenzyme, primary screen, biochemical, fluorescence polarization, Cy5-IP20, human; cAMP-dependent protein kinase catalytic subunit beta (Homo sapiens) + cAMP-dependent …; PKA-R2B holoenzyme dissociation; R2B truncated from residue 108, S112A mutant; 0% DMSO only, 100% 113 µM cGMP; activation, % at 11.4 µM; 340,000 tested, 0.079% active;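 active = activation above a cutoff set at the mean over all compounds plus 3 SD, cut at about 18% in these data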;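 note: higher means more holoenzyme dissociation and a rise in polarization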
PKA-R1A act = activators of PKA-R1A holoenzyme, primary screen, biochemical, fluorescence polarization, Cy5-IP20, bovine R1A, mouse PKAc; 340,000 tested, 0.083% active; PKA-R1A dissociation; scaled: DMSO 0%, 113 µM cGMP 100%; cAMP-dependent protein kinase type I-alpha regulatory subunit (Bos taurus) + …; activation, % at 11.4 µM;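 active = percent activation above the mean of all tested compounds plus 3 SD, cut at about 19% in these data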;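 note: higher means more PKAc released from R1A so a rise in polarization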
NRP1-CendR mod = modulators of CendR peptide binding to NRP-1, primary screen, biochemical, fluorescence polarization, uHTS | FAM-RPARPAR peptide binding to NRP-1 | inhibition, % at 25 µM | 360,000 tested, 0.85% active | AID 602438, 2012;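 active = inhibition or corrected inhibition above about 18%, plus a signal ratio from 0.5 to 1.5, limit read from the data, passing the limit was not always enough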
Target sequence (O14786 whole entry, looked up): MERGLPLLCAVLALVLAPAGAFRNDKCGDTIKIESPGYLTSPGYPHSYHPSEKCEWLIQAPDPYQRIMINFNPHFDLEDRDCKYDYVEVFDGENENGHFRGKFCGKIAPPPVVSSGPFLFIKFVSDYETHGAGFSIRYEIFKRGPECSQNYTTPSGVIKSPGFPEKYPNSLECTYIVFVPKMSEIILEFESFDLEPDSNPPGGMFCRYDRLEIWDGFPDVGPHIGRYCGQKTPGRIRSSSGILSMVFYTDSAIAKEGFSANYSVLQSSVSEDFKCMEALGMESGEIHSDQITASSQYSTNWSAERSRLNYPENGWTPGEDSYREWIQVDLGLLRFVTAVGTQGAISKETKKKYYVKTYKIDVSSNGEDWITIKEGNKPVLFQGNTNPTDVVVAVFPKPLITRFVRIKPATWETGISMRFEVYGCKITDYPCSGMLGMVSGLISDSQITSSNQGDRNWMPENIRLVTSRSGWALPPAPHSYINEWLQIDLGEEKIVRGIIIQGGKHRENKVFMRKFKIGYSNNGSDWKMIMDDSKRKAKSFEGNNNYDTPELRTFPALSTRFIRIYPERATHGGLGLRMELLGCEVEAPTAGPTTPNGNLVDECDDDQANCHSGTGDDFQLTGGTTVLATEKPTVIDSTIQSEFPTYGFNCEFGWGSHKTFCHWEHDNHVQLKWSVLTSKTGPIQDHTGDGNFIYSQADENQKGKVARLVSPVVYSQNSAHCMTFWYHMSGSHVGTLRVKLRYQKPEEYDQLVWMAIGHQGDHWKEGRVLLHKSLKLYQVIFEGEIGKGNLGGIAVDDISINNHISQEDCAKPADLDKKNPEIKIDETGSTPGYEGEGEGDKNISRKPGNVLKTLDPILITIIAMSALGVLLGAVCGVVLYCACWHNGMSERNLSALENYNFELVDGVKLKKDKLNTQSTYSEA
ATG4B inh = ATG4B protease inhibitors, primary screen, biochemical, fluorescence, uHTS; Cysteine protease ATG4B (Homo sapiens), Q9Y4P1; ATG4B cleavage of LC3-PLA2, NBD-HPC fluorescence, 1 h; inhibition, % at 8.33 µM; 340,000 tested, 0.51% active; AID 504462, 2011; in the data active = inhibition above about 40%
VLA-4 inh = inhibition in human VLA-4 binding assay, primary screen, VLA-4 allosteric modulator project, MLPCN library, flow cytometry, VLA-4 expressing cells. 330,000 tested, 0.2% active. inhibition, % (about 7 µM as worked out from the volumes in the protocol). AID 2557, 2010. Integrin alpha-4 (Homo sapiens), P13612. ligand binding flow cytometry; in the data active = inhibition above about 50%
The depositor's hits bear a star. Only some compounds are listed: those with a hit (about 1.6% of all), similar ones and a draw of the others.

What do the screens show for `C/[N+]([O-])=C\c1cccc(OCCN2CCN(c3ncc(C(F)(F)F)cc3Cl)CC2)c1`?
PKA-R2B act: 1.5; PKA-R1A act: -3.9; NRP1-CendR mod: -6.4; ATG4B inh: 4.2; VLA-4 inh: 2.6

Results for CC1(C(=O)NCc2cccc3ccccc23)CCN1C(=O)Cc1ccc(-c2ccccc2)cc1 (stereo not drawn) ?
NRP1-CendR mod: -0.1

What do the screens show for `O=[N+]([O-])c1ccc(NC(=S)NCc2ccncc2)cc1`?
PKA-R2B act: -4.7; PKA-R1A act: -11.3; NRP1-CendR mod: 18.3; ATG4B inh: -4.7; VLA-4 inh: -9.2

What do the screens show for `C=CCN1C=C2C(=O)C(C)(OC(=O)c3cccs3)C(=O)C=C2C=C1CCCC(=O)OC` (stereo not drawn)?
PKA-R2B act: -0.1; PKA-R1A act: 5.8; NRP1-CendR mod: 28.5*; ATG4B inh: -8.4; VLA-4 inh: 11.2

Results for O=C(CN1CCN(S(=O)(=O)c2cccc(Cl)c2)CC1)NCC1(N2CCOCC2)CCCCC1 ?
PKA-R2B act: 1.1; PKA-R1A act: 0.8; NRP1-CendR mod: -17.7; ATG4B inh: -5.3; VLA-4 inh: 3.8

What do the screens show for `COc1ccc(Nc2nc3c(C)cccc3cc2C#N)cc1`?
PKA-R2B act: 0.3; PKA-R1A act: -3.4; NRP1-CendR mod: 38.0*; ATG4B inh: -10.1; VLA-4 inh: -8.2

What do the screens show for `Cc1ccc(-n2c(-c3nn(C)c(C)c3Cl)n[nH]c2=S)cc1`?
PKA-R2B act: 5.5; PKA-R1A act: -15.8; NRP1-CendR mod: 20.3*; ATG4B inh: -10.9; VLA-4 inh: 1.4

What do the screens show for `Cn1c(N)c(S(=O)(=O)N2CCN(c3ccccc3Cl)CC2)c(=O)n(C)c1=O`?
PKA-R2B act: 10.3; PKA-R1A act: -9.3; NRP1-CendR mod: 26.6*; ATG4B inh: 0.8; VLA-4 inh: 10.3

What do the screens show for `CCCCn1c(N)c(N(CC(C)C)C(=O)C2=COCCO2)c(=O)[nH]c1=O`?
PKA-R2B act: -5.4; PKA-R1A act: -8.2; NRP1-CendR mod: -1.7; ATG4B inh: 1.3; VLA-4 inh: -5.2

Results for COc1ccc(-c2csc(NCc3ccco3)n2)cc1C ?
PKA-R2B act: -5.9; PKA-R1A act: -0.1; NRP1-CendR mod: 22.8*; ATG4B inh: 4.7; VLA-4 inh: -14.3

What do the screens show for `Cc1cccc(NC(=O)c2ccc(OCc3c(C)noc3C)cc2)c1`?
PKA-R2B act: -1.4; PKA-R1A act: 1.0; NRP1-CendR mod: 28.8*; ATG4B inh: -14.3; VLA-4 inh: 5.6

How did CN(NC(=O)Nc1ccc(Cl)cc1)c1c(Cl)c(Cl)nn1C do in these assays?
PKA-R2B act: 7.8; PKA-R1A act: -9.8; NRP1-CendR mod: 19.8*; ATG4B inh: -1.5; VLA-4 inh: -0.6

How did O=Cc1ccccc1OCCOc1ccccc1C=O do in these assays?
PKA-R2B act: -11.2; PKA-R1A act: -6.4; NRP1-CendR mod: -19.8; ATG4B inh: 71.0*; VLA-4 inh: -10.0

What do the screens show for `O=C(c1ncn(Cc2ccccc2)c1C(=O)N1CCc2ccccc2C1)N1CCc2ccccc2C1`?
PKA-R2B act: -0.1; PKA-R1A act: -0.7; NRP1-CendR mod: 29.5*; ATG4B inh: 4.6; VLA-4 inh: -2.3

Results for CCC1=C(OC(=O)N(CC)CC)N2C(=O)OC(=NCCOC)[C@]2(Cc2ccccc2)[C@H]2C1=CC[C@H]1C(=O)N(CC)C(=O)[C@H]12 ?
PKA-R2B act: -2.1; PKA-R1A act: -5.2; NRP1-CendR mod: 18.7; ATG4B inh: -4.8; VLA-4 inh: 28.8

What do the screens show for `N/C(=N\OC(=O)c1ccc(Cl)cc1)c1ccccn1`?
PKA-R2B act: 9.3; PKA-R1A act: -6.1; NRP1-CendR mod: 19.8*; ATG4B inh: 10.7; VLA-4 inh: 7.3

How did CN(C(=O)COC(=O)c1cnc(Cl)c(Cl)c1)C1CCCCC1 do in these assays?
PKA-R2B act: 1.5; PKA-R1A act: 1.6; NRP1-CendR mod: 24.1*; ATG4B inh: -3.1; VLA-4 inh: 26.4

Results for Cc1ccccc1CN1C(=O)CSCC1(C)C(=O)Nc1ccc2c(c1)OCCO2 (stereo not drawn) ?
NRP1-CendR mod: 8.4

What do the screens show for `O=C(NCC(O)c1nc2ccccc2[nH]1)c1cc([N+](=O)[O-])ccc1F` (stereo not drawn)?
NRP1-CendR mod: 2.1

How did O=C(O)c1ccc(NC2=C/C(=N/S(=O)(=O)c3cccs3)c3ccccc3C2=O)cc1 do in these assays?
PKA-R2B act: -4.8; PKA-R1A act: 1.1; NRP1-CendR mod: 41.7*

How did O=C(Nc1ccccc1)Nc1nnc(-c2ccccc2)o1 do in these assays?
PKA-R2B act: 2.2; PKA-R1A act: -6.1; NRP1-CendR mod: 40.2*; ATG4B inh: -5.0; VLA-4 inh: -4.2

Results for CN1C(=S)SC(N(O)C(=O)Nc2cccc3ccccc23)C1(C)C (stereo not drawn) ?
PKA-R2B act: -5.6; PKA-R1A act: 0.3; NRP1-CendR mod: 31.1*; ATG4B inh: -4.5; VLA-4 inh: -2.6

How did Oc1ccc(N=Nc2n[nH]c(-c3ccccc3)n2)cc1 do in these assays?
PKA-R2B act: 8.3; PKA-R1A act: -5.8; NRP1-CendR mod: -8.2; ATG4B inh: -4.5; VLA-4 inh: 6.3

Results for O=C(O)c1ccc2nc(-c3ccco3)c(-c3ccco3)nc2c1 ?
PKA-R2B act: -7.1; PKA-R1A act: -9.4; NRP1-CendR mod: -7.7; ATG4B inh: -0.7

What do the screens show for `N#CCCN1CCNCC1`?
PKA-R2B act: -5.1; PKA-R1A act: -1.4; NRP1-CendR mod: 34.2*; ATG4B inh: 4.1; VLA-4 inh: -5.5

Results for O=C(CN1CCN(c2ccc(F)cc2)CC1)NCc1ccc(Cl)cc1 ?
PKA-R2B act: 6.9; PKA-R1A act: -10.6; NRP1-CendR mod: 6.8; ATG4B inh: -9.8; VLA-4 inh: -2.3

What do the screens show for `COc1ccc(-c2csc(N)n2)cc1`?
PKA-R2B act: -7.9; PKA-R1A act: 0.0; NRP1-CendR mod: 31.4*; ATG4B inh: -6.4; VLA-4 inh: 19.4

How did O=C(O)c1ccc(N2CCCCCC2)c(N2C(=O)c3ccccc3C2=O)c1 do in these assays?
PKA-R2B act: -0.8; PKA-R1A act: -8.7; NRP1-CendR mod: 25.7*; ATG4B inh: -8.8; VLA-4 inh: -3.8

Results for COc1cccc(-c2ccc(SCC(=O)NC3CCCCC3)nn2)c1 ?
PKA-R2B act: -0.3; PKA-R1A act: -5.3; NRP1-CendR mod: 2.3; ATG4B inh: -7.9; VLA-4 inh: -22.7
